Source: the supplement of paper PMC10849652
Of roughly 8,800 targets only a part is listed; those with a hit were picked by preference. About 0.5% of all pairs of compound and target were hits.

Experiments:
Assay in all cases: log2 fold change, soluble protein after heating vs DMSO (PISA); higher = thermal stabilisation; K562 lysate, 10 uM; active = over 0.2 and 3.5 SD of the protein, either way, in both replicates (recomputed)
lapatinib = compound: CS(=O)(=O)CCNCc1ccc(-c2ccc3ncnc(Nc4ccc(OCc5cccc(F)c5)c(Cl)c4)c3c2)o1 [lapatinib]
How it was run: (§1)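 To prepare the extract, K562 pellets were dounce-homogenised in PBS pH 7.4 with 1 mM MgCl2, giving crude material at 1 mg/mL protein. This was treated with 10 μM compound for 30 min, then heated in aliquots for 3 min over 48°C-58°C before pooling and addition of NP-40 to 0.5% at 4°C. Centrifugation at 21,000xg for 90 min left soluble protein in the supernatant, which TMTpro 16plex LC-MS/MS quantified with equalised channel sums. Results are log-two fold changes in thermal stability compared with solvent controls, from duplicates.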

pictilisib = compound: CS(=O)(=O)N1CCN(Cc2cc3nc(-c4cccc5[nH]ncc45)nc(N4CCOCC4)c3s2)CC1 [pictilisib]
How it was run: as §1

crizotinib = compound: C[C@@H](Oc1cc(-c2cnn(C3CCNCC3)c2)cnc1N)c1c(Cl)ccc(F)c1Cl [crizotinib]
How it was run: as §1

[1] = compound: C[C@H](C1=CC=C(C=C1)C(=O)NC2=C3C=CNC3=NC=C2)N
How it was run: as §1

duvelisib = compound: C[C@H](Nc1ncnc2nc[nH]c12)c1cc2cccc(Cl)c2c(=O)n1-c1ccccc1 [duvelisib]
How it was run: as §1

gandotinib = compound: Cc1cc(Nc2cc(CN3CCOCC3)c3nc(C)c(Cc4ccc(Cl)cc4F)n3n2)n[nH]1 [gandotinib]
How it was run: as §1

tozasertib = compound: Cc1cc(Nc2cc(N3CCN(C)CC3)nc(Sc3ccc(NC(=O)C4CC4)cc3)n2)n[nH]1 [tozasertib]
How it was run: as §1

doramapimod = compound: Cc1ccc(-n2nc(C(C)(C)C)cc2NC(=O)Nc2ccc(OCCN3CCOCC3)c3ccccc23)cc1 [doramapimod]
How it was run: as §1

bafetinib = compound: Cc1ccc(NC(=O)c2ccc(CN3CC[C@H](N(C)C)C3)c(C(F)(F)F)c2)cc1Nc1nccc(-c2cncnc2)n1 [bafetinib]
How it was run: as §1

[2] = compound: Cc1cccc(CC(=O)N2CCc3c2ccc(-c2cn(C)c4ncnc(N)c24)c3F)n1
How it was run: as §1

nilotinib = compound: Cc1cn(-c2cc(NC(=O)c3ccc(C)c(Nc4nccc(-c5cccnc5)n4)c3)cc(C(F)(F)F)c2)cn1 [nilotinib]
How it was run: as §1

[3] = compound: Cc1nc(Nc2n[nH]c3c2CN(C(=O)N[C@H](CN(C)C)c2ccccc2)C3(C)C)c2sccc2n1
How it was run: as §1

dasatinib = compound: Cc1nc(Nc2ncc(C(=O)Nc3c(C)cccc3Cl)s2)cc(N2CCN(CCO)CC2)n1 [dasatinib]
How it was run: as §1

[4] = compound: Cc1ncc(-c2ccnc(Nc3ccc(S(C)(=O)=O)cc3)n2)n1C(C)C
How it was run: as §1

[5] = compound: Cn1cc(-c2ccc3c(c2)CCN3C(=O)Cc2cccc(C(F)(F)F)c2)c2c(N)ncnc21
How it was run: as §1

quisinostat = compound: Cn1cc(CNCC2CCN(c3ncc(C(=O)NO)cn3)CC2)c2ccccc21 [quisinostat]
How it was run: as §1

tipifarnib = compound: Cn1cncc1[C@@](N)(c1ccc(Cl)cc1)c1ccc2c(c1)c(-c1cccc(Cl)c1)cc(=O)n2C [tipifarnib]
How it was run: as §1

[6] = compound: NC(=O)Nc1cc(-c2cccc(F)c2)sc1C(=O)N[C@H]1CCCNC1
How it was run: as §1

[7] = compound: NC(=O)c1cnc(N[C@@H]2CCCC[C@@H]2N)nc1Nc1cccc(-n2nccn2)c1
How it was run: as §1

[8] = compound: NC1(c2ccc(-c3nc4ccn5c(=O)[nH]nc5c4cc3-c3ccccc3)cc2)CCC1
How it was run: as §1

Measured: log2 fold change

TUBB (UniProt P07437)
UniProt P07437, sequence (P07437 whole entry, looked up): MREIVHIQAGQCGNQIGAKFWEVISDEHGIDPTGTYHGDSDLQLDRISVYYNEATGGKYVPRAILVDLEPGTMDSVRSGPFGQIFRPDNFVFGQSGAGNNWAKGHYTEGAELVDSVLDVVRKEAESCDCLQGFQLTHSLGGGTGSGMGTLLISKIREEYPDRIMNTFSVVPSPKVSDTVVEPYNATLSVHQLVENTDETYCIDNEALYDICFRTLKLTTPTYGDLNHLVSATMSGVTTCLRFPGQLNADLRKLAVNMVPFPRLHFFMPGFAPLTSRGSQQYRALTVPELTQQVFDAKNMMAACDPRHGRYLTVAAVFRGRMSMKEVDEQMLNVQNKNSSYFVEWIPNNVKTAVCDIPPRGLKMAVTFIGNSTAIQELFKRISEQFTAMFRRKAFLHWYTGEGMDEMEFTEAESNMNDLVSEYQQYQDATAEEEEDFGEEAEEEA
inactive: lapatinib -0.035 | pictilisib -0.002 | crizotinib -0.043 | [1] -0.005 | duvelisib 0.008 | gandotinib 0.065 | tozasertib -0.022 | doramapimod -0.047 | bafetinib 0.024 | [2] -0.01 | nilotinib 0.067 | [3] 0.016 | dasatinib -0.043 | [4] -0.001 | [5] -0.011 | quisinostat 0.004 | tipifarnib 0.022 | [6] 0.048 | [7] -0.022 | [8] -0.003

TEX30 (UniProt Q5JUR7)
UniProt Q5JUR7, sequence (Q5JUR7 whole entry, looked up): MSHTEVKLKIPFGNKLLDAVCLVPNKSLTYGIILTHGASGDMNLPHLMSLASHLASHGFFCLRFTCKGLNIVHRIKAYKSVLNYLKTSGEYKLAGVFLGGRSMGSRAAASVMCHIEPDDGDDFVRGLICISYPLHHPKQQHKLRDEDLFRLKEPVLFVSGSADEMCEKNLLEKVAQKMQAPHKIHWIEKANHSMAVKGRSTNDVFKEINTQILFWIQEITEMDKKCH
inactive: lapatinib -0.07 | pictilisib -0.122 | crizotinib -0.035 | duvelisib 0.102 | gandotinib 0.007 | tozasertib -0.003 | doramapimod 0.036 | bafetinib 0.066 | [2] 0.069 | nilotinib -0.036 | [3] 0.072 | dasatinib -0.109 | [4] 0.003 | [5] -0.004 | quisinostat 0.007 | tipifarnib 0 | [6] 0.046 | [7] -0.017 | [8] -0.052
active: [1] -0.517

TIMELESS (UniProt Q9UNS1)
UniProt Q9UNS1, sequence (Q9UNS1 whole entry, looked up): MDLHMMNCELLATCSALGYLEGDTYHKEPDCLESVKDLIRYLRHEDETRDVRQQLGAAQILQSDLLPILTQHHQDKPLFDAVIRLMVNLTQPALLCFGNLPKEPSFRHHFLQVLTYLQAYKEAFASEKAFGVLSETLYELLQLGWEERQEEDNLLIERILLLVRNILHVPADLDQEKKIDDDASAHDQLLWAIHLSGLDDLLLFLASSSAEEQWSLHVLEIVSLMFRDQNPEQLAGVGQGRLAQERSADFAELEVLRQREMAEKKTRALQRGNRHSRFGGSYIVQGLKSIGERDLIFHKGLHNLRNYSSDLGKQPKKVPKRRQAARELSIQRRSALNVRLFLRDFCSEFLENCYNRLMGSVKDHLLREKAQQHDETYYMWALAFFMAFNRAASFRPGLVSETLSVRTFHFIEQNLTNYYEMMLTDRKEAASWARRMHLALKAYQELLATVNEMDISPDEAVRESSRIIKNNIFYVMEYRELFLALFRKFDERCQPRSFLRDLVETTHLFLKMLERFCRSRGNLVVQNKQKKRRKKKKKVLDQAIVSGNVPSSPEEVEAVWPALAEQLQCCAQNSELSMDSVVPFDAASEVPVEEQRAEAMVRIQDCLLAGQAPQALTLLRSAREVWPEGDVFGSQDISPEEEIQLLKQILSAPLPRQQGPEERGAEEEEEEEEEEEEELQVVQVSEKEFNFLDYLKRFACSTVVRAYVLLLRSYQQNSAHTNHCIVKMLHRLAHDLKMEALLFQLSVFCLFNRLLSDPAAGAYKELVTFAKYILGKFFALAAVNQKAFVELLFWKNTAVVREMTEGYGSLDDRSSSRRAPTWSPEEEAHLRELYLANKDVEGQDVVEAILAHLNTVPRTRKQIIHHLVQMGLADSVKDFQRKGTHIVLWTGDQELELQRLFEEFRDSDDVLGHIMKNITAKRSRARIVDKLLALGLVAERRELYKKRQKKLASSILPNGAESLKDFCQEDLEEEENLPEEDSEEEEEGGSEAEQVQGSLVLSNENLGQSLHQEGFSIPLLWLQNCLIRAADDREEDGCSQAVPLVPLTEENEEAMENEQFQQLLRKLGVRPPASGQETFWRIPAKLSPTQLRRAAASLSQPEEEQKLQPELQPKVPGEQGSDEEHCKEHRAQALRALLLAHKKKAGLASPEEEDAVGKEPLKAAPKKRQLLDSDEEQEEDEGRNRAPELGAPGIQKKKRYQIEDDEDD
inactive: lapatinib 0.017 | pictilisib -0.017 | crizotinib -0.077 | [1] -0.042 | duvelisib -0.029 | gandotinib -0.12 | tozasertib -0.026 | doramapimod -0.02 | bafetinib -0.082 | [2] 0.032 | nilotinib 0.018 | [3] -0.039 | dasatinib -0.082 | [4] 0.024 | [5] 0.005 | quisinostat -0.137 | tipifarnib -0.052 | [6] 0.045 | [7] 0.029 | [8] -0.035

TROAP (UniProt Q12815)
inactive: lapatinib 0.001 | pictilisib -0.088 | crizotinib 0.038 | [1] -0.065 | duvelisib -0.095 | gandotinib 0.072 | tozasertib -0.009 | doramapimod -0.008 | bafetinib -0.1 | [2] 0.004 | nilotinib -0.041 | [3] 0.023 | dasatinib -0.071 | [4] 0.037 | [5] 0.043 | quisinostat -0.096 | tipifarnib -0.005 | [6] 0.007 | [7] 0.031 | [8] -0.018

TNPO3 (UniProt Q9Y5L0)
UniProt Q9Y5L0, sequence (Q9Y5L0 whole entry, looked up): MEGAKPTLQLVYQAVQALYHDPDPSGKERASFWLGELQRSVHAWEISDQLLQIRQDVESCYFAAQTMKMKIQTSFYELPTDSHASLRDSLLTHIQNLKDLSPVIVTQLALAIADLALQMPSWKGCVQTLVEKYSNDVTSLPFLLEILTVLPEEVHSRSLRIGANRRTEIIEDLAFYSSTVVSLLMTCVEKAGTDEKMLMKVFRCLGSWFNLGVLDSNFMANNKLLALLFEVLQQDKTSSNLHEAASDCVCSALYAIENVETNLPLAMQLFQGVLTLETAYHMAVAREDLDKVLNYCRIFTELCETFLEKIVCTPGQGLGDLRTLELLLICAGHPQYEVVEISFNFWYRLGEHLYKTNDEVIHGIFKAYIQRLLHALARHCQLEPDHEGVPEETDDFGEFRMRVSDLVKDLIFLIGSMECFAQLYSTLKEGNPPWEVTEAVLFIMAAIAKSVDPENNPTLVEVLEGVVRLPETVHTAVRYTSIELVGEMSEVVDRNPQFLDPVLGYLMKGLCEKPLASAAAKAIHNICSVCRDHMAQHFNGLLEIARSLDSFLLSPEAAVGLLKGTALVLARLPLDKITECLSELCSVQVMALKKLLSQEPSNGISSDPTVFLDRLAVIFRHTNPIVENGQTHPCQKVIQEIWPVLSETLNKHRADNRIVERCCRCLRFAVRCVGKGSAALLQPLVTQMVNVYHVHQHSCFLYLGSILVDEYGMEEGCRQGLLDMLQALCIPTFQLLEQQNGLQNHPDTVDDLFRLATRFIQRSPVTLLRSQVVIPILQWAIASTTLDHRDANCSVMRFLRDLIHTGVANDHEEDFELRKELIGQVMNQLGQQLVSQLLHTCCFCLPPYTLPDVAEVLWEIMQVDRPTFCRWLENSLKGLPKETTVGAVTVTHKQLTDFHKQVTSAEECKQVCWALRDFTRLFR
inactive: lapatinib -0.024 | pictilisib -0.001 | crizotinib 0.01 | [1] -0.015 | duvelisib 0.025 | gandotinib -0.006 | tozasertib -0.036 | doramapimod -0.024 | bafetinib -0.028 | [2] 0.026 | nilotinib -0.016 | [3] 0.017 | dasatinib 0 | [4] 0.003 | [5] 0.009 | quisinostat -0.001 | tipifarnib 0.001 | [6] -0.002 | [7] -0.016 | [8] -0.01

TRIM33 isoform 2 (UniProt Q9UPN9)
UniProt Q9UPN9, sequence (Q9UPN9 whole entry, looked up): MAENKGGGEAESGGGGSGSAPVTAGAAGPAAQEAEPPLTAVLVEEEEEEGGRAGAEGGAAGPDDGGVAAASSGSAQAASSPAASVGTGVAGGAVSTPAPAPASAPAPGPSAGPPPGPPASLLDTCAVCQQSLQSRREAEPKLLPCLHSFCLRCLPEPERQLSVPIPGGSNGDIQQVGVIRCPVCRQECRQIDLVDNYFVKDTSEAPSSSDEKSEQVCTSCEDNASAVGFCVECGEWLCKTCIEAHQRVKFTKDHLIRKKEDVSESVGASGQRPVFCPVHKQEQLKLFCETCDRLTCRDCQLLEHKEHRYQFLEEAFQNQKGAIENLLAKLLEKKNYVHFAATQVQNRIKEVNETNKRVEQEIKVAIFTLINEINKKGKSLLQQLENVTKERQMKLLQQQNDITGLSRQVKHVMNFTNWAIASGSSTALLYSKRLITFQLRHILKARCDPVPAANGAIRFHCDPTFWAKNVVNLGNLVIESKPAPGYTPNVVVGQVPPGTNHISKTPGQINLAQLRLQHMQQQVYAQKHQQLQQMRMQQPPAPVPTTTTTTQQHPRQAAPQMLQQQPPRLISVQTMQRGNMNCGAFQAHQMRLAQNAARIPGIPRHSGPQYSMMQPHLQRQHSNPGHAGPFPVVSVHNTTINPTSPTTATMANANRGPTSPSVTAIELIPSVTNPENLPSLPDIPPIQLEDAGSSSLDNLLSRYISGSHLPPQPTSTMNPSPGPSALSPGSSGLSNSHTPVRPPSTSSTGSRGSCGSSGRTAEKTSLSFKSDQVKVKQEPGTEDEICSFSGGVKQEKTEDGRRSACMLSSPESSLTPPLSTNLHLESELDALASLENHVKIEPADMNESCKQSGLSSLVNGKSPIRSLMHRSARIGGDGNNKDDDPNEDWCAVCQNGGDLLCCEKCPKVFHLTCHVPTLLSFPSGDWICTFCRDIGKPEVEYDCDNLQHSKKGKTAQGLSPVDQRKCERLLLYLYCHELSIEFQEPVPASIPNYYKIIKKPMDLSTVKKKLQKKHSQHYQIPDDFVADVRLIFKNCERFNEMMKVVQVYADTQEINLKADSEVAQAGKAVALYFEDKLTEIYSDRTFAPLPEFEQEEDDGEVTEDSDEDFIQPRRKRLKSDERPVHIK
inactive: lapatinib -0.034 | pictilisib 0.008 | crizotinib -0.015 | [1] -0.07 | duvelisib -0.002 | gandotinib -0.023 | tozasertib 0.011 | doramapimod 0.021 | bafetinib -0.038 | [2] 0.056 | nilotinib 0.004 | [3] -0.012 | dasatinib -0.044 | [4] -0.015 | [5] 0.021 | quisinostat -0.035 | tipifarnib 0.021 | [6] -0.01 | [7] 0.01 | [8] -0.025

TPD52L2 isoform 7 (UniProt O43399)
UniProt O43399, sequence (O43399 whole entry, looked up): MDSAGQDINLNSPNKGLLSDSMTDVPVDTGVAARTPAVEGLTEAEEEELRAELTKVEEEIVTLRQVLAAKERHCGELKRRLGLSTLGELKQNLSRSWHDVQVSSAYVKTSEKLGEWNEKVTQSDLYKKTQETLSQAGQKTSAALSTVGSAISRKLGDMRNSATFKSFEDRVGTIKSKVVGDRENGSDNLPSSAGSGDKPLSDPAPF
active: gandotinib 0.222
inactive: lapatinib 0.039 | pictilisib 0.003 | crizotinib 0.095 | [1] -0.124 | duvelisib -0.022 | tozasertib 0.043 | doramapimod 0.03 | bafetinib 0.139 | [2] 0.057 | nilotinib 0.022 | [3] 0.019 | dasatinib 0.056 | [4] 0.042 | [5] -0.009 | quisinostat 0.038 | tipifarnib -0.012 | [6] -0.022 | [7] -0.039 | [8] 0.049

TOX4 (UniProt O94842)
inactive: lapatinib 0.058 | pictilisib 0.025 | crizotinib -0.068 | duvelisib 0.06 | tozasertib -0.094 | doramapimod 0.041 | bafetinib -0.043 | [2] 0.189 | nilotinib -0.056 | [3] -0.019 | dasatinib 0.001 | [4] 0.073 | [5] 0.009 | quisinostat -0.018 | tipifarnib -0.02 | [6] -0.017 | [7] 0.017 | [8] 0.034
active: [1] -0.259 | gandotinib 0.231

THEMIS2 (UniProt Q5TEJ8)
UniProt Q5TEJ8, sequence (Q5TEJ8 whole entry, looked up): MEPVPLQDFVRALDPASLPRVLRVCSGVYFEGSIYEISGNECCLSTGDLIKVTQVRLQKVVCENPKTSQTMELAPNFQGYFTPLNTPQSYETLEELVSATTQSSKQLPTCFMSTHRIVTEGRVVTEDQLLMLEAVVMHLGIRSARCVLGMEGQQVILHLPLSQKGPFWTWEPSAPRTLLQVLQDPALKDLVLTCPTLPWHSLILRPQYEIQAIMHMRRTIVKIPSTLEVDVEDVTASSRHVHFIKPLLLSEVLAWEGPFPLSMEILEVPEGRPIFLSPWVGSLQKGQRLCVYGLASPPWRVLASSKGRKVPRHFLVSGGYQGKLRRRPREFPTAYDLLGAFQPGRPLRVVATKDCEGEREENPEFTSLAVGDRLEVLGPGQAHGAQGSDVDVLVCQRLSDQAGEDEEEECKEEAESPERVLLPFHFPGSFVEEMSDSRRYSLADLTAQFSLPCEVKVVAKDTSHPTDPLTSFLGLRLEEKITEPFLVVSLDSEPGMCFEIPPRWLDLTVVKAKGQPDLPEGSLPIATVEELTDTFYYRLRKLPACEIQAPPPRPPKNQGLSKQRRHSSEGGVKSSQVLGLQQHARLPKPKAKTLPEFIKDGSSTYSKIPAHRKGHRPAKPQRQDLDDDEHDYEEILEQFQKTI
inactive: lapatinib -0.052 | pictilisib 0.029 | crizotinib -0.025 | [1] 0.004 | duvelisib -0.026 | gandotinib -0.001 | tozasertib 0.006 | doramapimod -0.042 | bafetinib -0.059 | [2] 0.065 | nilotinib -0.096 | [3] 0.06 | dasatinib -0.092 | [4] -0.144 | [5] 0.059 | quisinostat 0.03 | tipifarnib -0.039 | [6] 0.051 | [7] 0.095 | [8] 0.019
